Results published in PubChem BioAssay (NCATS).
Records with an inconclusive call do not appear. Active and inactive are the calls of the source.

Experiment: qHTS for identification of novel therapeutic agents for treatment of microphthalmiaassociated transcription factor (MiT) renal cell carcinoma (RCC) (AID 1963991)
Conditions: CellTiter-Glo, 48 h; for Potency: active = Z-AUC below -0.8 in all three lines; for z-score: stronger effect = lower value
Text: PI: Marston Linehan Ph.D.
Urologic Oncology Branch, Center for Cancer Research (CCR)
National Cancer Institute (NCI), National Institute of Health (NIH), Bethesda, Maryland
MiT-Renal Cell Carcinoma (RCC) is characterized by genomic translocations involving microphthalmia-associated transcription factor (MiT) family members TFE3, TFEB, or MITF. MiT-RCC represents a specific subtype of sporadic RCC that is predominantly seen in young patients and can present with heterogeneous histological features making diagnosis challenging. Moreover, the disease biology of this aggressive cancer is poorly understood and there is no accepted standard of care therapy for patients with advanced disease. Tumor-derived cell lines have been established from human TFE3-RCC providing useful models for preclinical studies. TFE3-RCC tumor derived cell lines and their tissues of origin were characterized by IHC and gene expression analyses. An unbiased high-throughput drug screen was performed to identify novel therapeutic agents for treatment of MiT-RCC. Potential therapeutic candidates were validated in in vitro and in vivo preclinical studies. Mechanistic assays were conducted to confirm the on-target effects of drugs. The results of a high-throughput small molecule drug screen utilizing three TFE3-RCC tumor-derived cell lines identified five classes of agents with potential pharmacological efficacy, including inhibitors of phosphoinositide-3-kinase (PI3K) and mechanistic target of rapamycin (mTOR), and several additional agents, including the transcription inhibitor Mithramycin A. Upregulation of the cell surface marker GPNMB, a specific MiT transcriptional target, was confirmed in TFE3-RCC and evaluated as a therapeutic target using the GPNMB-targeted antibody-drug conjugate CDX-011. […] The results of the high-throughput drug screen and validation studies in TFE3-RCC tumor-derived cell lines have provided in vitro and in vivo preclinical data supporting the efficacy of the PI3K/mTOR inhibitor.
SEQUENCE No. (e.g., 1, 2, 3, etc.); […] (e.g., Cells, Incubation, Reagent, etc.); VALUE; DESCRIPTION.
1; Cells; 3 uL; white, solid-bottom Grenier assay plate.
2; Compounds; 23 nL; Kalypsis pin-tool (Wako USA).
3; Incubation; 48 hr; 37 C, 5% CO2, 95% humidity.
4; Reagent; 3 uL; CellTiter-Glo reagent (Promega).
5; Incubation; 15 min; room temperature.
6; Detection; Luminescence; ViewLux plate reader (PerkinElmer).
NOTES (numbers refer to Sequence numbers above)
1. Quantitative high-throughput screening (qHTS) of 1912 pharmacologically defined small molecule compounds was conducted on three TFE3-fusion cell lines bearing three different fusion partners (UOK109, UOK124, UOK145). Briefly, 500 cells in complete growth media were plated into white, solid-bottom, 1536-well tissue culture treated plates (Grenier Cat. 789173-F) using a Multidrop Combi cassette dispenser.
2. Twenty-three nanoliter of 1912 pharmacologically defined small molecule compounds of the NCATS Mechanism Interrogation PlatE (MIPE) version 4.0 were added to each assay plate using a Pintool Dispenser (Wako) equipped with 1536 pin head.
3. Plates were covered with stainless steel gasketed lids and incubated for 48 hours at standard cell culture conditions.
4. Viability was assessed by adding 3uL of CellTiter-Glo detection reagent (Promega).
5. Plates were covered with gasket lids and incubated for 15 minutes at room temperature.
6. Luminescence was measured on a ViewLux plate reader (PerkinElmer). Post-screen data processing used DMSO controls as 100% viability and empty wells as 0% viability and dose response curve fitting was done for all 11 concentrations for each compound.

[1] = TFE3-RCC UOK109 viability, measured here: UOK109 Z-AUC
[2] = TFE3-RCC viability, measured here: UOK124 Z-AUC
[3] = TFE3-RCC viability, measured here: UOK145 Z-AUC
Potency is the fitted concentration of half-maximal effect.

SMILES	Potency (TFE3-RCC UOK109 viability)	z-score [1]	z-score [2]	z-score [3]
CNC(=O)Nc1ccc(-c2nc(N3CC4CCC(C3)O4)c3cnn(C4CCC5(CC4)OCCO5)c3n2)cc1	0.0418 µM (active)	-1.43	-1.26	-2.73
CCN(CC)CCNC(=O)c1c(C)[nH]c(C=C2C(=O)Nc3ccc(F)cc32)c1C	34 µM (active)	-1.15	-1.68	-1.38
CCc1cnn2c(NCc3ccc[n+]([O-])c3)cc(N3CCCC[C@@H]3CCO)nc12	0.059 µM (active)	-2.34	-1.76	-1.93
N#CNC(=NCCCCCCOc1ccc(Cl)cc1)Nc1ccncc1	7.43 µM (active)	-0.809	-2.82	-3.43
CCCCCCCCCCCCCCCC(=O)OC[C@@H](NC(=O)C(Cl)Cl)[C@H](O)c1ccc([N+](=O)[O-])cc1		1.8	0.082	0.929
CCCCCCCN(CC)CCCC(O)c1ccc(NS(C)(=O)=O)cc1 (stereo not given)		0.349	-0.246	0.649
CC(C)N(CC[C@H](c1ccccc1)c1cc(CO)ccc1O)C(C)C		0.828	0.666	0.832
C[C@@H]1CC[C@@]2(OC1)OC1CC3C4CC=C5CC(O)CCC5(C)C4CCC3(C)C1[C@@H]2C (stereo not given in full)		0.586	0.304	0.634
Cc1noc(-c2ccc(CSCCC(=O)O)cc2)c1NC(=O)OC(C)c1ccccc1Cl (stereo not given)		-0.684	0.0534	0.402
C[N+]1(C)[C@@H]2C[C@@H](OC(=O)C(O)(c3cccs3)c3cccs3)C[C@H]1[C@@H]1O[C@@H]12		0.526	0.59	0.677
O=C(Nc1ccc(Oc2ccnc3[nH]ccc23)c(F)c1)c1cccn(-c2ccc(F)cc2)c1=O		0.0941	0.0675	0.349
C[C@H]1O[C@H](O[C@H]2[C@H](O)[C@@H](O)[C@@H](O[C@H]3[C@H](O)[C@@H](O)C(O)O[C@H]3CO)O[C@H]2CO)[C@H](O)[C@@H](O)[C@H]1N[C@H]1C=C(CO)[C@@H](O)[C@H](O)[C@@H]1O (stereo not given in full)		0.975	0.169	1.64
